Each structure is given as a SMILES string. This is part of a sample that, as a whole, favours compounds with a hit. Of some 83,000 tested, about 20% had one in any assay.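 For each line, cells grew in 96-well plates with the test compound present at a single concentration for 48 hours.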 Values without a mark were called inactive. Active and inactive are the calls of the source. Rule for the calls: active = growth percent below 10; inactive = the rest.

Among the test systems are DU-145 prostate; K-562 leukemia; MDA-MB-231 breast; RXF 393 renal; SF-268 CNS; SF-539 CNS; UACC-257 melanoma; M14 melanoma; HCT-15 colon; HT29 colon; SNB-75 CNS; SNB-19 CNS; U251 CNS; PC-3 prostate; SK-MEL-5 melanoma; UACC-62 melanoma; LOX IMVI melanoma; SK-MEL-28 melanoma; MALME-3M melanoma; SF-295 CNS.
Holding throughout (experiment): NCI-60 one-dose screen, 48 h (100 = growth as untreated, 0 = no growth, -100 = all killed)
Common to all, as to conditions: 10 µM unless noted

For the compound `CN(C)c1ccc(C(c2ccccc2)c2ccc(N(C)C)cc2)cc1`, the growth in the experiment with DU-145 prostate is 101%; with K-562 leukemia it was 73.4%; in the experiment with MDA-MB-231 breast it was 98.5%; in the experiment with RXF 393 renal, 107%; in the experiment on SF-268 CNS, 89.9%; in the experiment on SF-539 CNS, 112%. Further, the growth in the experiment with UACC-257 melanoma was 98.1%; with M14 melanoma, 93%; in the experiment with HCT-15 colon it was 99.7%; with HT29 colon, 90.4%; in the experiment with SNB-75 CNS, 108%; in the experiment with SNB-19 CNS it was 96.9%. Also, the growth with U251 CNS was 77.7%; in the experiment with PC-3 prostate it was 90.7%; with SK-MEL-5 melanoma it was 106%; in the experiment with UACC-62 melanoma it was 98.3%; in the experiment with LOX IMVI melanoma it was 90%; in the experiment with SK-MEL-28 melanoma, 107%.
For the compound `Nc1c(C(=O)c2ccc(Br)cc2)sc2nc3c(cc12)CCCC3`, the growth in the experiment on DU-145 prostate is 92.4%; in the experiment with MALME-3M melanoma, 82.6%; in the experiment with MDA-MB-231 breast it was 91%; in the experiment with RXF 393 renal it was 62.5%; in the experiment on SF-268 CNS, 101%; with SF-295 CNS, 98.2%. Moreover, the growth in the experiment on SF-539 CNS was 92%; in the experiment on UACC-257 melanoma, 91.9%; in the experiment with M14 melanoma it was 82.7%; in the experiment on HCT-15 colon it was 80.9%; in the experiment on HT29 colon, 96.6%; in the experiment on SNB-75 CNS, 101%. In addition, the growth was 97.3% in the experiment with SNB-19 CNS; 89.6% with U251 CNS; 85.4% in the experiment on PC-3 prostate; 92% in the experiment on SK-MEL-5 melanoma; 93.9% in the experiment with UACC-62 melanoma; 112% with LOX IMVI melanoma. The growth in the experiment with SK-MEL-28 melanoma is 89%.
On to `CN1CCN(c2ccc(N3Cc4ccccc4OC4=C3C(=O)c3c(O)ccc(O)c3C4=O)cn2)CC1`, for which the growth in the experiment with DU-145 prostate was -95.9% (active); in the experiment on MALME-3M melanoma, -84.2% (active); in the experiment with MDA-MB-231 breast, -75.1% (active); with RXF 393 renal it was -93.6% (active); in the experiment on SF-268 CNS, -6.04% (active); in the experiment with SF-539 CNS it was -58.3% (active). For the same compound, the growth with UACC-257 melanoma is -88.9% (active); in the experiment on M14 melanoma, -76.8% (active); in the experiment with HCT-15 colon it was -74.9% (active); in the experiment with HT29 colon, -42.8% (active); in the experiment with SNB-75 CNS, -21.8% (active); in the experiment on SNB-19 CNS, 11%. For the same compound, the growth was -4.98% (active) in the experiment with U251 CNS; 1.25% (active) with PC-3 prostate; -61.9% (active) with SK-MEL-5 melanoma; -59.9% (active) with UACC-62 melanoma; -71.4% (active) with LOX IMVI melanoma; -60% (active) in the experiment on SK-MEL-28 melanoma.
Take `COc1ccc2c(c1)CCCC21C(=O)Nc2c(Cl)cccc21` (configuration not stated): the growth with DU-145 prostate is 93%; in the experiment with MALME-3M melanoma it was 63.3%; with MDA-MB-231 breast, 77.4%; in the experiment on RXF 393 renal, 86.5%; in the experiment on SF-268 CNS, 75.8%; in the experiment with SF-539 CNS, 73.3%. Besides, the growth was 83.8% in the experiment with UACC-257 melanoma; 38.8% in the experiment on M14 melanoma; 85% in the experiment with HCT-15 colon; 21.1% with HT29 colon; 41% in the experiment with SNB-75 CNS; 82.9% in the experiment on SNB-19 CNS. For the same compound, the growth is 54.1% in the experiment on U251 CNS; 74.4% in the experiment with PC-3 prostate; 76.8% in the experiment on SK-MEL-5 melanoma; 58% in the experiment with UACC-62 melanoma; 71.3% in the experiment on LOX IMVI melanoma; 64.7% with SK-MEL-28 melanoma.
On to `COCCCNCC(=O)Nc1c(C)cccc1C`, for which the growth is 113% in the experiment on DU-145 prostate; 120% in the experiment with K-562 leukemia; 96.6% in the experiment on MDA-MB-231 breast; 113% in the experiment on RXF 393 renal; 109% with SF-268 CNS; 95.3% with SF-539 CNS. For the same compound, the growth with UACC-257 melanoma is 106%; in the experiment on M14 melanoma, 114%; with HCT-15 colon, 108%; in the experiment with HT29 colon, 112%; in the experiment on SNB-75 CNS, 115%; in the experiment on SNB-19 CNS it was 110%. Besides, the growth was 104% in the experiment with U251 CNS; 102% in the experiment on PC-3 prostate; 106% with SK-MEL-5 melanoma; 110% with UACC-62 melanoma; 101% with LOX IMVI melanoma; 122% in the experiment with SK-MEL-28 melanoma.
With `COc1cc(-c2n/c(=C\c3c(O)[nH]c4cc(Cl)ccc34)cc3c2=Nc2ccccc2-3)cc(OC)c1OC`, the growth is 30.6% with DU-145 prostate; 49.1% with K-562 leukemia; 53.1% in the experiment on MDA-MB-231 breast; 28.7% in the experiment on RXF 393 renal; 22.5% in the experiment on SF-268 CNS; 62.7% with SF-539 CNS. In addition, the growth is 40.9% in the experiment on UACC-257 melanoma; 37.7% in the experiment with M14 melanoma; 93.7% with HCT-15 colon; 36.1% with SNB-75 CNS; 63.9% in the experiment with SNB-19 CNS; 23.8% in the experiment with U251 CNS. Besides, the growth is 52.2% in the experiment with PC-3 prostate; 27.2% in the experiment with SK-MEL-5 melanoma; 56.8% with UACC-62 melanoma; 34.3% in the experiment on LOX IMVI melanoma; 43% in the experiment on SK-MEL-28 melanoma.
Take `Cc1ccc(O)c(Cc2ccccc2)c1`: the growth was 108% in the experiment with DU-145 prostate; 143% in the experiment on MALME-3M melanoma; 96.7% with MDA-MB-231 breast; 103% in the experiment with RXF 393 renal; 99.6% with SF-268 CNS; 100% with SF-539 CNS. The growth in the experiment on UACC-257 melanoma was 93.7%; with M14 melanoma, 101%; in the experiment with HCT-15 colon it was 107%; in the experiment on HT29 colon, 97.2%; in the experiment with SNB-75 CNS, 74.9%; in the experiment with SNB-19 CNS it was 96.9%. Also, the growth in the experiment with U251 CNS is 94.6%; in the experiment with PC-3 prostate, 79.9%; with SK-MEL-5 melanoma, 109%; in the experiment with UACC-62 melanoma it was 90.2%; in the experiment with LOX IMVI melanoma, 96.4%; in the experiment on SK-MEL-28 melanoma it was 108%.
On to `COc1ccc2c(c1)CCCC21C(=O)Nc2ccccc21` (configuration not stated), for which the growth in the experiment with DU-145 prostate is 103%; with MALME-3M melanoma, 102%; in the experiment with MDA-MB-231 breast it was 99.4%; with RXF 393 renal it was 110%; in the experiment on SF-268 CNS, 86.6%; with SF-539 CNS, 101%. For the same compound, the growth was 110% with UACC-257 melanoma; 109% with M14 melanoma; 97.2% with HCT-15 colon; 87.4% with HT29 colon; 101% with SNB-75 CNS; 105% with SNB-19 CNS. Further, the growth in the experiment with U251 CNS was 99.3%; with PC-3 prostate, 104%; in the experiment with SK-MEL-5 melanoma, 103%; with UACC-62 melanoma, 106%; in the experiment on LOX IMVI melanoma, 98%; in the experiment on SK-MEL-28 melanoma it was 111%.
Turning to `O=C(NCCNC(=O)c1cc(S(=O)(=O)NCCc2ccccc2)c(O)c(O)c1O)c1cc(S(=O)(=O)NCCc2ccccc2)c(O)c(O)c1O`, the growth in the experiment on DU-145 prostate was 77.1%; in the experiment on MALME-3M melanoma, 94.3%; in the experiment with MDA-MB-231 breast, 59.9%; in the experiment with RXF 393 renal, 78.1%; in the experiment with SF-268 CNS, 45.9%; in the experiment with SF-539 CNS, 20.3%. The growth in the experiment with UACC-257 melanoma was 86.1%; in the experiment on M14 melanoma, 44.4%; with HCT-15 colon, 40.5%; with HT29 colon, 108%; with SNB-75 CNS, 63%; in the experiment on SNB-19 CNS it was 35.7%. Further, the growth is 31.3% in the experiment on U251 CNS; 40.2% in the experiment with PC-3 prostate; 15.6% in the experiment with SK-MEL-5 melanoma; -15% (active) in the experiment with UACC-62 melanoma; 15% in the experiment on LOX IMVI melanoma; 54.2% with SK-MEL-28 melanoma.

The values are drawn from PubChem BioAssay (NCI).
